Pf apPOL block – Pf-apPOL DNA polymerase inhibition | inhibition, % at 10 µM | AID 1794808 | 210,000 compounds, 0.25% hits | Recombinant Pf-apPOL, molecular beacon fluorescence, 1.5 h
mHTT-CaM PPI inh – mHTT-calmodulin interaction abrogation | P42858 | AlphaScreen His-mHTT/GST-CaM binding, luminescence | inhibition, % at 15 µM | 190,000 compounds, 3.6% hits;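 note: 0% = both proteins with DMSO and 100% = one protein alone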
Active calls of the source: *; i = inactive; nt = not tested or not shown. Rows were chosen to be rich in hits. Some 3.6% of all compounds tested hit in one or more screens of this group. Cut-off read from the data, not from the text of the source: active = inhibition above about 50%; inactive = the rest.

SMILES | Pf apPOL block | mHTT-CaM PPI inh
CCOc1ccc(CN2CCc3nc(Nc4ccc5c(c4)OCO5)ncc3C2)cc1OC | 2 | 31
CN(C)c1ccc(CNc2ccc3c(c2)ncn3C)cc1 | -4 | 20
Cc1cc(C)cc(NC(=O)C2CC(=O)N(C3CCCCC3)C2)c1 (stereo not drawn) | -3 | 2
Cc1cccc(-n2nc3c(c2NC(=O)C2CCCCC2)CSC3)c1C | -2 | 28
O=C1OC(c2cccc(Br)c2)=N/C1=C\c1ccccc1Br | 4 | 5
Cc1cc(NC(=O)N2CCn3cccc3C2C(C)C)ccc1Br (stereo not drawn) | 1 | 99*
Cc1ccc(C2=NN(C(=O)CN3CCOCC3)C(c3ccccc3F)C2)c(C)c1 (stereo not drawn) | 0 | 24
Cc1cc2c(=O)n(CC(=O)Nc3ccc(Cl)cc3C)ccc2s1 | -2 | -8
Cc1c(N=C2NN=C(c3ccc([N+](=O)[O-])cc3)CS2)c(=O)n(-c2ccccc2)n1C | -4 | 20
O=C(Cn1nc2c(c1NC(=O)c1cnccn1)CSC2)NCc1ccco1 | -20 | 85*
COc1cc(C2C=C(c3cccc(NC(C)=O)c3)Nc3ncnn32)cc(OC)c1OC (stereo not drawn) | 61* | -3
COc1cc(OC)c2c(-c3ccccc3)cc(=O)oc2c1C(CCN1CCOCC1)c1ccc2c(c1)OCO2 (stereo not drawn) | -5 | 84*
O=S(=O)(NCc1ccc2c(c1)OCO2)c1ccc2[nH]c3c(c2c1)CCCCC3 | -5 | 96*
CC(C)(C)N=C1Nc2ccccc2NC12CCCN(C(=O)NCc1cccc(F)c1)C2 (stereo not drawn) | -4 | 99*
O=[N+]([O-])c1ccc(N2CCc3ccccc32)c([N+](=O)[O-])c1 | 2 | 56*
CCS(=O)(=O)NC1CCCN(c2cc(N3CCCC3)ncn2)C1 (stereo not drawn) | -5 | -3
CCOc1ccc(N=C2C(=O)N(CN3CCCC(C)C3)c3ccccc32)cc1 (stereo not drawn) | -1 | 10
COc1ccc(C2CC(c3cccc(Br)c3)Nc3ncnn32)c(OC)c1OC (stereo not drawn) | -4 | 60*
CC(C)(C)c1ccccc1OCC(=O)Nc1ccccc1F | -1 | -65
COc1ccc(CNc2ccc(F)c(Cl)c2)cc1 | 13 | -37
COCCn1cc2c3c(cccc31)CN(C(=O)c1ccc(C)cc1)CC2 | -7 | 68*
COc1ccc(C2CC(=O)Oc3cc(OC)c(OC)c(OC)c32)cc1 (stereo not drawn) | -1 | 2
COc1ccccc1NC(=O)c1ccc2c(c1)-c1ccccc1C2=O | 0 | 2
O=C(O)c1ccc(N2N=C(/C=C/c3ccccc3)CC2c2ccccc2)cc1 (stereo not drawn) | 1 | -26
COc1ccc(N2C(=O)C3CCCN3C2c2cccc(C)c2)cc1Cl (stereo not drawn) | -5 | 1
SMILES | Pf apPOL block | mHTT-CaM PPI inh
C=CCc1cc(/C=C2/NC(=O)N(Cc3ccc(F)cc3)C2=O)cc(OCC)c1O | 0 | 33
O=C(NC1CC(=O)N(Cc2ccccc2)C1)c1ccoc1 (stereo not drawn) | -9 | -10
CCOC(=O)Cc1csc(NC(=O)C2CCN(c3cc(-n4ccnc4)ncn3)CC2)n1 | -9 | -10
O=C(Nc1cccc(Cl)c1)c1nn2c(c1Cl)NC(c1cccs1)CC2C(F)(F)F (stereo not drawn) | -4 | 17
Cc1ccc(NC(=O)C2CCN(c3ccncc3)CC2)c(C)c1 | 1 | -4
COC(=O)C1CN(Cc2ccccc2)CCS(=O)(=O)N1Cc1ccccc1 (stereo not drawn) | 2 | -6
CN1CCN(C(=O)c2cnc(-c3ccccc3)nc2N(C)Cc2ccccc2)CC1 | -8 | 68*
O=C(Nc1c2c(nn1-c1ccc(F)cc1)CSC2)c1ccc(F)cc1 | -3 | 4
CCCC1c2cccn2CCN1C(=O)Nc1ccc(F)c(Cl)c1 (stereo not drawn) | -2 | 83*
CCN1CCC2(CC1)N=C(c1ccccc1)CC(c1cc(Cl)ccc1O)N2 (stereo not drawn) | -1 | 47
Cc1cc2n(n1)CCCN2C(=O)CCC(=O)N1CCC2(CC1)OCCO2 | 0 | 2
O=C(Cc1ccccc1Cl)N1CCC2(CC1)NC(=O)N(Cc1cccc(Cl)c1)C2=O | -6 | 7
Cn1nc(CC#N)c(C#N)c1N | 11 | nt
Cc1cc(NC(=O)c2ccc(S(=O)(=O)N(C)C)o2)no1 | 0 | -14
Cc1cc2c(=O)n(C(C)C(=O)N3CCN(c4cccc(Cl)c4)CC3)ccc2o1 (stereo not drawn) | 1 | 97*
O=C(Cc1nc(-c2ccccn2)n[nH]1)NC1CCCC1 | -10 | 98*
CCOc1ccc(C2C(C#N)=C(N)N(c3ncn[nH]3)C3=C2C(=O)CC(C)(C)C3)cc1 (stereo not drawn) | -1 | -5
CCOc1ccc(C(=O)Nc2ccccc2N2CCOCC2)cc1Br | -6 | -10
CCc1ccc(NC(=O)N2CC(CC)Oc3ccccc32)cc1 (stereo not drawn) | -3 | -11
N#Cc1nc(COc2ccc(Br)cc2)oc1N1CCC(C(N)=O)CC1 | -1 | 23
O=C(Nc1ccc2c(c1)CN(C(=O)c1cccs1)CC2)c1ccco1 | -15 | 8
Cc1sc2ccn(Cc3ccc(F)cc3)c(=O)c2c1C(=O)N1CCC(C)CC1 | -5 | 80*
CCOC(=O)C1CCN(C(=O)C2CCc3nc(N(CC)CC)ncc3C2)CC1 (stereo not drawn) | 0 | 6
Cn1c(=O)c2c(nc3n(-c4ccc(F)cc4)c(-c4ccccc4)cn23)n(C)c1=O | 1 | -1
COc1cccc(CNC(=O)c2cccc(C3CCCN(C(=O)Nc4ccccc4)C3)c2)c1 (stereo not drawn) | -3 | 5
SMILES | Pf apPOL block | mHTT-CaM PPI inh
CC1CCc2c(C(=O)NCCCc3ccccc3)csc2C1 (stereo not drawn) | -4 | -13
CCOC(=O)CN1C(=O)S/C(=C\c2ccc(N3CCCC3)o2)C1=O | nt | -5
CC(NC(=O)CCc1c[nH]c2ccccc12)c1ccccc1 (stereo not drawn) | -3 | 4
Cc1sc2ccn(C)c(=O)c2c1C(=O)N1CCN(c2ccc(Cl)cc2)CC1 | -6 | 70*
O=C1[C@H](Cc2ccccc2)NC/C=C\C[C@@H](c2ccco2)N1Cc1ccccc1 | -2 | 43
Cn1c(Cl)cnc1C1CC(c2cc(Cl)ccc2O)=NN1 (stereo not drawn) | 3 | 67*
CC(C)(C)c1ccc(C(=O)N2CCc3nc(-c4cccc(F)c4)[nH]c(=O)c3C2)cc1 | 5 | 5
CCOc1cc(-c2ccc(SC)cc2)cc(=O)c2c(C)oc(C)c12 | 4 | 70*
N#C/C(=C\C=C\c1ccccc1)c1nc(-c2cccs2)cs1 | 1 | -26
COc1ccc(-c2ccc(CN3C(CC(C)C)C(=O)N(Cc4cn(CC5CCCCC5)nn4)CCS3(=O)=O)cc2)cc1OC (stereo not drawn) | 0 | 15
COc1cc(C(CCN2CCCCC2)c2c(OC)cc(OC)c3c2OC(=O)CC3c2ccc(N(C)C)cc2)cc(OC)c1OC (stereo not drawn) | -9 | 78*
Cc1cccc(Nc2c([N+](=O)[O-])cc([N+](=O)[O-])c3cccnc23)c1 | -4 | 33
O=C1C(Nc2cccc(C(F)(F)F)c2)=C(N2CCCCC2)C(=O)c2ccccc21 | 0 | 99*
Clc1cccc(C2Nc3cccc4cccc(c34)N2)c1 | nt | 82*
O=C(c1ccc(Cl)cc1)N1CCCC2(CC(c3ccccc3)=CO2)C1 (stereo not drawn) | -8 | 91*
CC1=NN(C(=O)CCCc2ccccc2)C(O)(c2ccc(Br)cc2)C1 (stereo not drawn) | 1 | 58*

Screens as filed in PubChem.
